# System: BTK
# Settings: concentration: 1 μM, replicates: in singlicate; n = 1
# 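Further: KINOMEscan kinase panel screen.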
row,Structure (SMILES),%Inh
1,COc1ccc(C2=C(Nc3cccc(C(=O)O)c3)C(=O)NC2=O)cc1 [SB-390765],0%
2,COc1ccc(Nc2nccc(-c3cccc(NC(=O)c4cc5cc(F)ccc5[nH]4)c3)n2)cc1 [GSK1229782],31%
3,CCCc1ccc(S(=O)(=O)NC2CCN(c3ccnc(Nc4ccc(F)cc4)n3)C2)cc1 (stereo not shown) [GSK1379715],0%
4,CSc1nn2c(=O)cc(N3CCOCC3)nc2n1Cc1cccc(C(F)(F)F)c1C [GSK2363608],0%
5,CC(=O)Nc1nc2cnc(Nc3cc(NC(=O)c4cccc(CCC#N)c4)ccc3C)nc2s1,32%
6,Cc1ccc(NC(=O)Nc2cc(C(C)(C)C)nn2-c2ccccc2)cc1 [GSK1014915],0%
7,Cc1cccc(-c2nc(Nc3ccc4[nH]ncc4c3)c3ccccc3n2)n1 [GW857175],10%
8,Cc1cccc(-c2nc(C)cc(Nc3ccncc3)n2)n1 [GSK257997],0%
9,CS(=O)(=O)c1ccc(-c2nc3n(c2-c2ccncc2)CCC3)cc1 [SKF-105942],0%
10,O=C(Nc1ccc2c(c1)OCO2)NC1CCN(c2ccnc(Nc3ccc(F)cc3)n2)C1 (stereo not shown) [GSK1379724],0%
11,O=c1cc(N2CCOCC2)nc2n(Cc3cccc(Cl)c3Cl)ccn12 [GSK2286295],0%
12,COC(=O)c1c(-c2ccccc2)c2cc(OC)ccc2c(=O)n1Cc1ccccc1,54%
13,O=C(Nc1ccccc1)Nc1cccc(Oc2ccc3nccn3n2)c1,0%
14,Fc1cc(Cl)ccc1Nc1ccnc2cc(I)ccc12 [GW551191],0%
15,Cc1ccc(NC(=O)Nc2cccc(Cl)c2)cc1-c1ccc(C(=O)Nc2ccncc2)cc1 [GSK1398468],0%
16,O=C(O)COc1ncnc2cc(-c3ccc4[nH]ncc4c3)sc12,0%
17,Cn1ccc2ncnc(Oc3cccc(C(=O)Nc4ccccc4)c3)c21,0%
18,Cc1ccccc1-n1cnc2c(N)ncnc21 [SKF-97510],0%
19,COc1cc2ncnc(Nc3ccc4nc(-c5ccccc5)[nH]c4c3)c2cc1OC.Cl [GW282450],0%
20,Cl.O=C(Nc1cccc(-c2nn3ncccc3c2-c2ccnc(Nc3cccnc3)n2)c1)c1c(F)cccc1F [GSK312879],0%
21,CN(C)CCN(C)C(=O)c1cc(-c2ccncc2)c(-c2ccc(Cl)c(O)c2)o1.Cl.Cl [SB-710397],10%

# System: BUB1
# Settings: concentration: 1 μM, replicates: in singlicate; n = 1
row,Structure (SMILES),%Inh
1,CN1C(=O)C(Nc2ccc(Cl)c(C(=O)O)c2)=C(c2ccc(Cl)cc2)C1=O [SB-404290],0%
2,Cc1cccc(-c2nc(-c3ccc(S(C)(=O)=O)cc3)sc2-c2ccnc(NCCc3ccccc3)c2)c1,24%
3,COc1cccc(-c2cc(-c3c[nH]nc3-c3ccccn3)ccn2)c1 [GW680338],27%
4,Cl.NC(=O)c1cccc(Nc2nccc(Nc3ccc(Oc4cccc(Cl)c4)c(Cl)c3)n2)c1 [GW659008],36%
5,Cn1ccc2ncnc(Oc3ccc(NC(=O)Nc4ccccc4)cc3)c21,0%
6,Cc1ccc(C(=O)Nc2ccc(Nc3ccnc4cc(-c5ccccn5)ccc34)cc2O)cc1.Cl [GW440146],54%
7,Cc1c(O)cccc1Nc1ccnc2ccc(C(F)(F)F)cc12.Cl [GW466413],29%
8,CC(C)(C)c1ccc(C(=O)Nc2cn3cc(-c4cccnc4)ccc3n2)cc1,8%
9,CC1=C(C(=O)Nc2cc3cn[nH]c3cc2F)C(c2ccc(C(F)(F)F)cc2)CC(=O)N1 (stereo not shown) [GSK429286],18%
10,Cl.c1ccc(-c2n[nH]cc2-c2ccnc(-c3ccc(CN4CCOCC4)cc3)c2)nc1 [GW776245],0%
11,Cc1cccc(-c2cc(Nc3ccncc3)c3ccccc3n2)n1 [GSK223675],0%
12,Cc1cccc(-c2nc(Nc3ccncc3)c3ccccc3n2)n1 [GW855857],0%
13,COc1ccc2nc(-c3cccc(C)n3)nc(Nc3ccncc3)c2c1 [GSK204919],38%
14,COc1ccc(C2=C(Nc3cccc(C(=O)O)c3)C(=O)NC2=O)cc1 [SB-390765],0%
15,COc1ccc(Nc2nccc(-c3cccc(NC(=O)c4cc5cc(F)ccc5[nH]4)c3)n2)cc1 [GSK1229782],64%
16,CCCc1ccc(S(=O)(=O)NC2CCN(c3ccnc(Nc4ccc(F)cc4)n3)C2)cc1 (stereo not shown) [GSK1379715],29%
17,CC(=O)Nc1nc2cnc(Nc3cc(NC(=O)c4cccc(CCC#N)c4)ccc3C)nc2s1,14%

row,Structure (SMILES),%Inh
1,Cc1ccc(NC(=O)Nc2cc(C(C)(C)C)nn2-c2ccccc2)cc1 [GSK1014915],21%
2,Cc1cccc(-c2nc(Nc3ccc4[nH]ncc4c3)c3ccccc3n2)n1 [GW857175],65%
3,Cc1cccc(-c2nc(C)cc(Nc3ccncc3)n2)n1 [GSK257997],9%
4,CS(=O)(=O)c1ccc(-c2nc3n(c2-c2ccncc2)CCC3)cc1 [SKF-105942],26%
5,O=C(Nc1ccc2c(c1)OCO2)NC1CCN(c2ccnc(Nc3ccc(F)cc3)n2)C1 (stereo not shown) [GSK1379724],24%
6,O=c1cc(N2CCOCC2)nc2n(Cc3cccc(Cl)c3Cl)ccn12 [GSK2286295],0%
7,COC(=O)c1c(-c2ccccc2)c2cc(OC)ccc2c(=O)n1Cc1ccccc1,21%
8,O=C(Nc1ccccc1)Nc1cccc(Oc2ccc3nccn3n2)c1,0%
9,Fc1cc(Cl)ccc1Nc1ccnc2cc(I)ccc12 [GW551191],54%
10,Cc1ccc(NC(=O)Nc2cccc(Cl)c2)cc1-c1ccc(C(=O)Nc2ccncc2)cc1 [GSK1398468],53%
11,O=C(O)COc1ncnc2cc(-c3ccc4[nH]ncc4c3)sc12,25%
12,Cn1ccc2ncnc(Oc3cccc(C(=O)Nc4ccccc4)c3)c21,8%
13,Cc1ccccc1-n1cnc2c(N)ncnc21 [SKF-97510],0%
14,COc1cc2ncnc(Nc3ccc4nc(-c5ccccc5)[nH]c4c3)c2cc1OC.Cl [GW282450],6%
15,Cl.O=C(Nc1cccc(-c2nn3ncccc3c2-c2ccnc(Nc3cccnc3)n2)c1)c1c(F)cccc1F [GSK312879],7%
16,NC(=O)c1nnc2ccccc2c1N,12%
17,CN(C)CCN(C)C(=O)c1cc(-c2ccncc2)c(-c2ccc(Cl)c(O)c2)o1.Cl.Cl [SB-710397],95.2%
